Pf growth 48h – Primary qHTS for delayed death inhibitors of the malarial parasite plastid, 48 hour incubation | AID 504832, 2011 | 5.9% of 310,000 active | P. falciparum luciferase growth in erythrocytes, 48 h | Potency, µM (doses to about 28.7 µM), for the others: at the highest dose activity change, negative = inhibition, hits mostly inhibitors; further: on the % scale 0 is the no-effect control and ±100 the full control effect
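Firefly luciferase activity from engineered P. falciparum reports growth; inhibitors lower the luminescent signal. Cultures contained 2% hematocrit erythrocytes at 0.1% final parasitemia.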
Sm TGR inh – qHTS Assay for the Inhibitors of Schistosoma Mansoni Peroxiredoxins; Potency, µM (titrated, usually from 114 µM), without a hit: at the top dose activity change, negative = inhibition, hits mostly inhibitors; purified TGR, DTNB reduction, TNB absorbance 405 nm; Schistosoma mansoni thioredoxin glutathione reductase (TGR), Q962Y6; 3% of 360,000 active; further: on the % scale 0 is the no-effect control and ±100 the full control effect; nearly all actives have a fitted effect of over 60% in size
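Kinetic colorimetric format: TGR-catalysed, NADPH-driven DTNB reduction monitored via TNB absorbance. Enzyme dispensed at 20 nM; compound exposure 15 min at room temperature before reaction start.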
Pf growth 96h – Primary qHTS for delayed death inhibitors of the malarial parasite plastid, 96 hour incubation. P. falciparum luciferase reporter growth, 96 h. 6.9% of 320,000 active. AID 504834, 2011. Potency, µM (series often up to 28.7 µM), for inactives: top-dose activity change, negative = inhibition, hits mostly inhibitors; further: on the % scale 0 is the no-effect control and ±100 the full control effect
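Two parasite generations (96 h, 37 C, 5% CO2) of compound exposure in infected erythrocytes (0.05% parasitemia, 2% hematocrit). Luciferase-reporter P. falciparum; decreased luminescence indicates inhibited growth, aimed at apicoplast-acting delayed death.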
SARS PLpro yeast – qHTS of Yeast-based Assay for SARS-CoV PLP; 0.19% of 330,000 active; S. cerevisiae expressing SARS-CoV PLpro, growth rescue; Potency, µM (highest dose often 32.9 µM), inactives show at the highest dose activity, positive = growth rescue, actives largely listed as activators; calls by dose curve; further: 0% is about no effect; nearly all actives have a fitted effect of over 55% in size
* marks the source's active call; other numbers are inactive results; ? = inconclusive; . = no result shown. Most compounds without a hit are left out; they make up all but 12% or so of the library. Unless noted, the call rests on the fitted dose curve; in most records, active means well fitted curve in the direction sought with a large enough effect; inconclusive means small, poorly fitted or top-dose-only effect, or another doubt; inactive means no such curve, though single readings can be large; an effect the other way counts as inactive or inconclusive. Potency means the concentration at half of the fitted maximal effect.

SMILES	Pf growth 48h	Sm TGR inh	Pf growth 96h	SARS PLpro yeast
CC(=O)N1CCC2(CC1)C(C#N)=C(N)Oc1n[nH]c(CSc3ccc(C)cc3)c12	32%	-1%	6.6µM*	0%
CCOC(=O)C(NCc1ccccc1OC)(NC(=O)c1ccccc1)C(F)(F)F (stereo unspecified)	?	5%	16%	1%
O=C(C[n+]1ccccc1)N/N=C/c1ccc(C(=O)O)cc1	-6%	-7%	-11%	-9%
Cc1cccc(CN2CCN(Cc3cccc(-n4cccn4)c3)CC2CCO)n1 (stereo unspecified)	-3%	?	4.1µM*	-2%
COc1ccc(CNC(=O)c2ccc3c(c2)N(C)C(=O)C2CCCCN32)cc1OC (stereo unspecified)	.	1%	.	.
CCCC[n+]1c(C)sc2cc(OC)ccc21	-1%	?	24%	-1%
COc1ccccc1N1C(=O)c2cccnc2C1=O	?	56µM*	6%	-5%
CCOC(=O)c1sc(NC(=O)c2c(CC)noc2C)nc1C	?	-3%	?	-3%
CCOc1ccc(CNC(=O)CCn2c(=O)oc3ccccc32)cc1OC	?	-2%	9.3µM*	8%
Nc1cc(-c2ccc(Br)cc2)[nH]n1	56%	-9%	1.9µM*	-12%
CC1CN(C(=O)c2cc(-c3ccncc3)nc3ccccc23)CC(C)O1 (stereo unspecified)	-29%	-1%	-10%	-3%
COc1ccccc1CNn1c(-c2cccc(C)c2)nc2ccccc2c1=O	.	-4%	12µM*	-8%
CCOC(=O)c1ccc(CN(Cc2ccccc2C)S(=O)(=O)c2ccc(F)c(C(=O)Nc3cccc(OC)c3)c2)cc1	.	0%	.	.
Cc1cccc(N2CCN(C(=O)c3ccc4c(c3)OCCO4)CC2C)c1 (stereo unspecified)	-12%	1%	37%	0%
O=C(c1ccccc1F)N1CCN(c2ccc([N+](=O)[O-])c(NCc3cccnc3)c2)CC1	?	0%	10µM*	1%
CC(C)Oc1ccc(C(=O)OCC(=O)N2CCCc3ccccc32)cc1	5%	-1%	8%	-1%
COc1ccc(-c2oc(=O)c3cc(OC)c(OC)cc3c2-c2ccc3c(c2)OCO3)cc1	.	.	.	1%
CCN(CC)CCN=Cc1c(O)n(CCc2ccccc2)c(=O)[nH]c1=O	-12%	25µM*	29%	14%
CCN1CCN(C(=O)c2sc3nc(C)nc(N4CCC(C)CC4)c3c2C)CC1	13µM*	-1%	?	4%
O=C(CSc1nnc(-c2ccccc2)c(-c2ccccc2)n1)Nc1ccccc1Cl	.	4%	.	.
CC(=O)Nc1ccc(OCC(=O)NCCc2ccc(Cl)cc2)cc1	24%	-1%	13µM*	?
CCCCOP(=O)(OCCCC)C1(NS(=O)(=O)c2ccccc2)C=CC(=O)c2ccccc21 (stereo unspecified)	10µM*	?	?	-3%
CCCC[C@@H]1CNCCN1CCc1cccc2ccccc12	?	?	?	-1%
CCCc1c(NC(=O)Nc2ccc(F)cc2)cnn1-c1ccc(Cl)cc1	6.6µM*	18%	?	-2%
Cc1ccc2c(CC(=O)NC3CCS(=O)(=O)C3)coc2c1C (stereo unspecified)	25%	-9%	?	5%
SMILES	Pf growth 48h	Sm TGR inh	Pf growth 96h	SARS PLpro yeast
COc1ccc(OC)c(N2C(=O)c3cccnc3C2=O)c1	11%	-1%	55%	5%
Cc1ccc2c(c1)-c1onc(C(=O)N3CCN(c4cccc(C)c4C)CC3)c1CO2	.	1%	.	.
Cc1cccn2c(=O)nc(SCC(=O)NC3CCCC3)nc12	2%	5%	6%	1%
COc1cccc(OC)c1C(=O)Nn1c(-c2cccc(C)c2)nc2ccccc2c1=O	-22%	-3%	?	0%
Cc1ccc(Cl)c2sc(NC(=O)CS(=O)(=O)c3ccc(Cl)cc3)nc12	.	0%	.	.
Cc1ccc2nc(-c3ccccc3)cc(C(=O)N3CCc4ccccc4C3)c2c1	9.3µM*	10%	12µM*	-10%
COc1ccc(OC)c2c1cc(C(=O)N[C@H](C(=O)N1CCC(C(=O)O)CC1)C(C)C)n2C	-18%	-4%	-3%	11%
CC(C)(C)C(=O)Nc1nc2c(s1)CN(Cc1ccccc1)CC2	?	25µM*	?	1%
CCOC(=O)C[n+]1c(C)csc1C	-1%	11%	-13%	-3%
